From PubChem BioAssay (Tox21) come the findings set out here.

Results filed as inconclusive are left out. A number with no mark means an inactive call. Unless noted, the call rests on the fitted dose curve.
On the % scale 0 is the no-effect control and ±100 the full control effect.

The nature of one assay: cAMP Responsive Elements (CRE) small molecule agonists, cell-based qHTS assay (AID 1963590). Particulars: CRE-bla HEK293T, beta-lactamase FRET ratio, 3 h; series mostly up to 92.4 µM; activation: at the top concentration. The essentials: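 CRE-bla HEK 293T cells, 2,000/well in DMEM with 10% dialyzed FBS and 25 mM HEPES, pre-incubated 18 h at 37 C, then exposed to compound 3 h at 37 C. Beta-lactamase reporter read with LiveBLAzer B/G FRET substrate after 2 h at room temperature.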
A general note: Quantitative high-throughput screening tests each substance at several concentrations.
Regarding `CCCCCCC(CO)CCCC` (stereo unspecified), the “activation” value was 0.56%. In the case of `S=C(SSSSSSC(=S)N1CCCCC1)N1CCCCC1`, the activation is -0.287% [at 19 µM]. Regarding `CO[Si](CCCS)(OC)OC`, the “activation” value was 0.389%. Turning to `NC(=O)C(=O)N/N=C/c1ccc([N+](=O)[O-])o1`, the “activation” value was 2.6% [at 42.5 µM]. Take `CC(C)OC(=O)C(C(=O)OC(C)C)=C1SC=CS1`: the “activation” value is 1.66% [at 42.5 µM]. Turning to `O=S(O)O`, the activation was 1.33% [at 19 µM].

On to `O=C1O[C@@H]2[C@@H](O)[C@H](O)O[C@@H]2[C@H]1O`, for which the “activation” value was -1.41%.

As to `CCc1ccc(CC)cc1`, the “activation” value was -0.161%.

Take `CC(C)(C)N(CCO)CCO`: the “activation” value is 0.119%. Still for that read-out and setting: then `O=CCCc1ccccc1`, with -0.321%. For the compound `CCCCNc1ccc(NCCCC)c2c1C(=O)c1ccccc1C2=O`, the activation is -1.16% [at 19 µM].

In the case of `O=C(O)c1ccncc1`, the “activation” value was 0.375%. On the same count and under the same terms, then `Clc1cc(Cl)c(-c2c(Cl)c(Cl)cc(Cl)c2Cl)cc1Cl`, with 2.64% [at 42.5 µM]; and `CC(=O)N(CC(O)CN(C(C)=O)c1c(I)c(C(=O)NCC(O)CO)c(I)c(C(=O)NCC(O)CO)c1I)c1c(I)c(C(=O)NCC(O)CO)c(I)c(C(=O)NCC(O)CO)c1I` (stereo unspecified), with -1.16% [at 42.5 µM]; and `CCCCCCCCCCCCS(=O)(=O)Cl`, with 1.16% [at 19 µM]. Still for that read-out and setting: then `CCNC(=O)N1CCN(CCCC(c2ccc(F)cc2)c2ccc(F)cc2)CC1`, with 2.34% [at 42.5 µM]. As for `CC/C=C\CCOC(=O)c1ccccc1`, the “activation” value is 0.145%. As for `CCOC(=O)C1=C(C)NC(C)=C(C(=O)OC)C1c1cccc(Cl)c1Cl` (stereo unspecified), the “activation” value was 4.67% [at 42.5 µM]. For `Clc1ccnc(Cl)n1`, the “activation” value was -0.605%. Same read-out and setting: then `OCc1ccccn1`, with 0.283% [at 42.5 µM]. For `CCOC(=O)/C=C/C(=O)O`, the “activation” value was -1.5%. Consider `CCCCC`, for which the “activation” value was -0.719%. Consider `Cc1ccc2c(c1)c1c3n2CCNC3CCC1` (stereo unspecified), for which the “activation” value is 1.12% [at 42.5 µM]. The same measure, in the same setting: then `CC1(C)S[C@@H]2[C@H](NC(=O)C(C(=O)O)c3ccccc3)C(=O)N2[C@H]1C(=O)O` (stereo partly specified), with 0.24% [at 42.5 µM].

Consider `CC(CC(C#N)(c1ccccc1)C(C)C)N(C)C` (stereo unspecified), for which the “activation” value was -0.503% [at 42.5 µM].

For the compound `C=CCCCC`, the “activation” value was -0.0409%.

As for `CCCCCCCC1CCCC1=O` (stereo unspecified), the “activation” value was -1.96%.

A short description of the next assay: cAMP Responsive Elements (CRE) small molecule antagonists, cell-based qHTS assay (AID 1963591; active means well fitted inhibition curve with a large enough effect in the signal ratio in the repeat runs, not every such curve was filed as active; the % refers to the signal ratio). The conditions noted are these: CRE-bla HEK293T, beta-lactamase FRET ratio; series mostly up to 92.4 µM; activity change, negative = inhibition: at the top concentration. The essentials:
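CRE-bla HEK293T cells plated 18 h, then given compound plus NKH477 at 0.25 uM final for 3 h at 37C. Beta-lactamase reporter read with LiveBLAzer B/G FRET substrate after 2 h at room temperature.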
Regarding `CC(C)OCC1CO1` (stereo unspecified), the “activity change, negative = inhibition” value was -4.98%. Still for that read-out and setting: then `CCCCCCC(CO)CCCC` (stereo unspecified), with -5.57%; and `NC(=O)C(=O)N/N=C/c1ccc([N+](=O)[O-])o1`, with -0.428% [at 42.4 µM]. Same read-out and setting: then `O=C(CCCN1CCC(O)(c2ccc(Br)cc2)CC1)c1ccc(F)cc1`, with 4.55% [at 42.4 µM]. The same measure, in the same setting: then `O=S(O)O`, with 0.0539% [at 18.9 µM]. Consider `O=C1O[C@@H]2[C@@H](O)[C@H](O)O[C@@H]2[C@H]1O`, for which the “activity change, negative = inhibition” value is -10.6%.

Take `CCc1ccc(CC)cc1`: the “activity change, negative = inhibition” value was 0.172%. Still for that read-out and setting: then `CC(C)(C)N(CCO)CCO`, with 1.49%; and `O=CCCc1ccccc1`, with 2.91%; and `CCCCNc1ccc(NCCCC)c2c1C(=O)c1ccccc1C2=O`, with -1.01% [at 18.9 µM]. On to `O=C(O)c1ccncc1`, for which the “activity change, negative = inhibition” value was 15.6%. As for `Clc1cc(Cl)c(-c2c(Cl)c(Cl)cc(Cl)c2Cl)cc1Cl`, the “activity change, negative = inhibition” value is 10.9% [at 42.4 µM]. With `CC(=O)N(CC(O)CN(C(C)=O)c1c(I)c(C(=O)NCC(O)CO)c(I)c(C(=O)NCC(O)CO)c1I)c1c(I)c(C(=O)NCC(O)CO)c(I)c(C(=O)NCC(O)CO)c1I` (stereo unspecified), the “activity change, negative = inhibition” value is -9.55% [at 42.4 µM]. Still for that read-out and setting: then `CCCCCCCCCCCCS(=O)(=O)Cl`, with -6.5% [at 18.9 µM]; and `CC/C=C\CCOC(=O)c1ccccc1`, with -2.68%. In the case of `CCc1cc(Cc2cc(CC)cc(C(C)(C)C)c2O)c(O)c(C(C)(C)C)c1`, the “activity change, negative = inhibition” value was 0.072%. On the same count and under the same terms, then `CCOC(=O)C1=C(C)NC(C)=C(C(=O)OC)C1c1cccc(Cl)c1Cl` (stereo unspecified), with 3.9% [at 42.4 µM]; and `Clc1ccnc(Cl)n1`, with -9.42%.

On to `OCC(CO)(CO)COCC(CO)(CO)CO`, for which the “activity change, negative = inhibition” value is -6.9%. For `OCc1ccccn1`, the “activity change, negative = inhibition” value is -3.87% [at 42.4 µM]. On the same count and under the same terms, then `CCOC(=O)/C=C/C(=O)O`, with 5.24%. Same read-out and setting: then `CCCCC`, with -0.313%.

`Cc1ccc2c(c1)c1c3n2CCNC3CCC1` (stereo unspecified): the “activity change, negative = inhibition” value is -1.58% [at 42.4 µM]. As for `CCCCCCC(=O)OCC`, the “activity change, negative = inhibition” value was -2.71%. On the same count and under the same terms, then `CC1(C)S[C@@H]2[C@H](NC(=O)C(C(=O)O)c3ccccc3)C(=O)N2[C@H]1C(=O)O` (stereo partly specified), with 3.24% [at 42.4 µM]; and `CC(CC(C#N)(c1ccccc1)C(C)C)N(C)C` (stereo unspecified), with 9.42% [at 42.4 µM]. In the case of `O=P(O)(O)C(O)(Cc1cccnc1)P(=O)(O)O`, the “activity change, negative = inhibition” value is 0.665% [at 42.4 µM]. Still for that read-out and setting: then `C=CCCCC`, with 1.05%; and `CCCCCCCC1CCCC1=O` (stereo unspecified), with 2.78%.
